According to the supplement of paper PMC6555819:

Test system: VDR:RXRa (NR concentration 270 nM, RXRa partner concentration 90 nM)
Assay: PBM binding z-score (relative to random genomic background probes); higher = stronger binding; sequences stand for … in GC…GCGATTGACAGCGTAGAATGAAGG
Method: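 Protein-binding microarray (Agilent 4x180K custom design, double-stranded 60-nt probes: 5' GC cap, 34-nt variable region, 24-nt constant primer region; full probe sequence given). Purified or IVT nuclear receptor:RXRα heterodimers (3:1 NR:RXRα, mostly 270:90 nM) or homodimers were incubated for 1 h in PBS with 2% milk and no ligand, then detected with Alexa488 antibodies. Fluorescence from o1-orientation probes (~5 replicates averaged) was converted to z-scores against 500 random hg19 background probes. Variable regions are seed direct-repeat (DR0–DR5) sites, all their single-nucleotide variants and half-site ablations.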

Row | Sequence | PBM binding z-score
1 | CCTAGTTGGTCAGGAGGTCACAGACCGGATATGA | 3.64
2 | CAAGACAGGTGAAAGGTAACTCAGTCTGGTACGC | 0.87
3 | CAAACTAGGTCACCGGAAGGTCAAAGTCCGCATG | 6.25
4 | CCTACTGGGCCAAAGGTAATTGATTCCAATGCTC | -0.387
5 | TTACCAAGGTGAAAGGTAGTTGATGCACGCCTTG | 0.524
6 | ACTTACGGGTCACCGAGGTTATAGCACGCGTATA | 7.82
7 | AGTCAGAGTTCACTAGGTAACGTAAGATTCAGCT | 4.82
8 | GGCACGAGGGCAAAGTTGATAGCATCTGTCGACG | 1.23
9 | CCTATTAGTTGACCATAAGGGGAACCGAAGCTCG | 0.632
10 | CCTAGCAGGGCAGGGTCACTCAAGCATTTCGCTT | 2.88
11 | TATATTAGTTGAAGGGCAACCGACGAGTCCGTTT | 0.939
12 | TCAGACAGCTGAAGGTAACTCAGGTACGCAGTCG | 0.484
13 | CCTACTGGGGCATCAGGTCATTGATATCAACGTT | 1.85
14 | GCCTACGGGTCAAAGGTTATAGCATGAATAGAAT | 5.46
15 | CGTCCAAGGGCAGAGAGGTCAGTGAATGCCGAGT | 5.05
16 | TCATATAGGTAAAGGTGGAAGTCGAACGATATGA | 0.368
17 | GCTGCTAGGTCAACCGATGGTCAGCTAAAGCTCG | 1.54
18 | GGAACGAGGGCAAGGTGATAGCAGAGTTTGATGG | 0.867
19 | CAAACTAGGTAACGAAAGGTCAAAGTCGAATGAC | 4.87
20 | ATCTCTAGGTAAAGATAGTTCAGTCAATGCAAAT | 0.723

Row | Sequence | PBM binding z-score
21 | AGAATTAGGTTATTAAGATCAGGGAATTGCGGTC | 0.835
22 | CCGACTGGGGCACAGGTTACCATACTCAGTACGA | -0.165
23 | TCATATAGGTAAATGCTAGGTGTAAGTCCGATCT | 0.772
24 | ATACCGAGGTGATCGTGAGGTCGTTGATACTAAC | 3.69
25 | TCTATTAGTGGAAGGGCAACCGACGAGTCCGTTT | 0.969
26 | AGTCAACGTTCATCTAGGTAACGTAAGATATGCT | -0.0927
27 | GTACCGAGGTGAATAGGTCGTTGATGAGTAGGCG | 1.14
28 | CCTTACGGGTCGCGAGGTTATAGCACGACGAGCG | 2.88
29 | ATATGTAGGTTACATCCGGGTGATTCAGGCTATG | 0.753
30 | GTACCAAGGTGAATTGGTCGTTGATGAGTAGGCG | -0.409
31 | CAAACTTGGTCAAGAGGTCAAAGTCCGCTTCCCG | 5.4
32 | TTACCTAGGTGAGCTGAGGTCGTTGATCCAACTC | 3.05
33 | ATATGTAGGTTATCTGGTCATTCAGTTTGCGCAT | 2.12
34 | CGTCAAAGTTCTACTAAGGTAACGTAAAGCACGC | 0.34
35 | ACTATTAGTTGAGACGAGGGGAACCGATAGGTTG | -0.291
36 | CCGACTGGGGAAGAAAGGTTACCATACCATCCGG | 0.522
37 | TAGCCTAGGTCATGGGCCAGCATACCACGCGAAC | 1.68
38 | AATACAGGGTCACTCGGCCAGAGTAGGTACGAAT | 4.3
39 | ATCTCTAGGTAACCAGGTTCAGTGAATGCCGAAC | 4.05
40 | CCTACTGGGCCAAGGTCATGGATCAGTCAAAGCA | 3.05
